Source: the supplement of paper PMC10503962

System: Trichuris muris adult worms
Assay: mean motility score (Paragon pixel variance) of adult worms (arbitrary units); higher = more motile worms, i.e. less anthelmintic effect; extreme values may be limits of the assay
Conditions: 100 µM; 24 h
Procedure: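 Primary ex vivo screen of 409 approved drugs against adult Trichuris muris worms: one worm per well in RPMI-1640 with penicillin/streptomycin, 100 µM drug in 1% DMSO, 37 °C, 5% CO2 for 24 h. Motility was recorded with INVAPP (200-frame movies) and scored with the Paragon pixel-variance algorithm. Values are means of triplicate wells run on three occasions; levamisole was the positive control and DMSO the negative control.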

Q: `NNCCc1ccccc1` [phenelzine] was tested. Which mean motility score did it give?
A: Its mean motility score is 3810.

Q: `CN(C)C(=N)N=C(N)N.Cl` [metformin hydrochloride] was tested. Which mean motility score did it give?
A: The mean motility score was 4240.

Q: How did the mean motility score turn out when `C=C[C@H]1CN2CC[C@H]1C[C@@H]2[C@@H](O)c1ccnc2ccc(OC)cc12` [quinidine] was run?
A: Its mean motility score is 1610.

Q: Which mean motility score does the source give for `OC(CCCN1CCCCC1)(c1ccccc1)c1ccccc1` [diphenidol] here?
A: Its mean motility score is 1940.

Q: `Clc1ccc2c(c1)C(N1CCNCC1)=Nc1ccccc1O2` [amoxapine] was tested. Which mean motility score did it give?
A: Its mean motility score is 804.

Q: How did the mean motility score turn out when `O=c1ccc2ccccc2o1` [coumarin] was run?
A: The mean motility score was 3690.

Q: `CCc1cccc2c3c([nH]c12)C(CC)(CC(=O)O)OCC3` (stereo not given) [etodolac] was tested. Which mean motility score did it give?
A: Its mean motility score is 2190.

Q: With `CN1CC(=O)N2[C@H](c3ccc4c(c3)OCO4)c3[nH]c4ccccc4c3C[C@@H]2C1=O` [tadalafil] as the compound, how does the mean motility score read?
A: The mean motility score was 990.

Q: For `O=C1C(O)=C([C@H]2CC[C@H](c3ccc(Cl)cc3)CC2)C(=O)c2ccccc21` [atovaquone], which mean motility score is on record?
A: The mean motility score was 1650.

Q: Which mean motility score does the source give for `COc1cccc2c1C(=O)c1c(O)c3c(c(O)c1C2=O)C[C@@](O)(C(=O)CO)C[C@@H]3O[C@H]1C[C@H](N)[C@H](O)[C@H](C)O1` [doxorubicin] here?
A: Its mean motility score is 2090.

Q: With `Br.CCCCCCCCCCCCCCCC[N+](C)(C)CCN(Cc1ccc(OC)cc1)c1ncccn1` [thonzonium bromide] as the compound, how does the mean motility score read?
A: Its mean motility score is 0.

Q: `COc1ccc(CCN(C)CCCC(C#N)(c2ccc(OC)c(OC)c2)C(C)C)cc1OC` (stereo not given) [verapamil] was tested. Which mean motility score did it give?
A: Its mean motility score is 3440.

Q: `Cc1nnc(NS(=O)(=O)c2ccc(N)cc2)s1` [sulfamethizole] was tested. Which mean motility score did it give?
A: The mean motility score was 3570.

Q: `CC(c1cc2ccccc2s1)N(O)C(N)=O` (stereo not given) [zileuton] was tested. Which mean motility score did it give?
A: The mean motility score was 3310.

Q: With `Nc1nnc(-c2cccc(Cl)c2Cl)c(N)n1` [lamotrigine] as the compound, how does the mean motility score read?
A: The mean motility score was 2280.

Q: For `Cc1c(C)c2c(c(C)c1O)CC[C@@](C)(CCC[C@H](C)CCC[C@H](C)CCCC(C)C)O2` [vitamin E], which mean motility score is on record?
A: The mean motility score was 2950.

Q: How did the mean motility score turn out when `CN(CCOc1ccc(CC2SC(=O)NC2=O)cc1)c1ccccn1` (stereo not given) [rosiglitazone] was run?
A: The mean motility score was 603.

Q: Which mean motility score does the source give for `CCOc1cc2ncc(C#N)c(Nc3ccc(OCc4ccccn4)c(Cl)c3)c2cc1NC(=O)/C=C/CN(C)C` [neratinib] here?
A: The mean motility score was 1890.

Q: How did the mean motility score turn out when `CNC[C@H](O)c1cccc(O)c1` [phenylephrine] was run?
A: The mean motility score was 3950.

Q: How did the mean motility score turn out when `C=CC(=O)N1CCC[C@@H](n2nc(-c3ccc(Oc4ccccc4)cc3)c3c(N)ncnc32)C1` [ibrutinib] was run?
A: Its mean motility score is 433.

Q: Which mean motility score does the source give for `COC(=O)C1=C(C)NC(C)=C(C(=O)OCCN2CCN(C(c3ccccc3)c3ccccc3)CC2)C1c1cccc([N+](=O)[O-])c1.Cl` (stereo not given) [manidipine hydrochloride] here?
A: Its mean motility score is 1540.

Q: With `CN1CCC[C@H]1c1cccnc1` [nicotine] as the compound, how does the mean motility score read?
A: Its mean motility score is 0.

Q: `C[C@@H]1C[C@H]2[C@@H]3CCC4=CC(=O)C=C[C@]4(C)[C@@]3(F)[C@@H](O)C[C@]2(C)[C@H]1C(=O)CO` [desoximetasone] was tested. Which mean motility score did it give?
A: The mean motility score was 772.

Q: How did the mean motility score turn out when `CN/C(=N/CCSCc1nc[nH]c1C)NC#N` [cimetidine] was run?
A: The mean motility score was 2750.

Q: Which mean motility score does the source give for `Cc1cc(CC(=O)[O-])n(C)c1C(=O)c1ccc(Cl)cc1.[Na+]` [zomepirac sodium] here?
A: The mean motility score was 2840.

Q: How did the mean motility score turn out when `C[C@@H](c1ncncc1F)[C@](O)(Cn1cncn1)c1ccc(F)cc1F` [voriconazole] was run?
A: Its mean motility score is 4350.

Q: For `COc1cc2nccc(Oc3ccc(NC(=O)NC4CC4)c(Cl)c3)c2cc1C(N)=O` [lenvatinib], which mean motility score is on record?
A: The mean motility score was 2500.

Q: For `O=C(CCCN1CC=C(n2c(O)nc3ccccc32)CC1)c1ccc(F)cc1` [droperidol], which mean motility score is on record?
A: The mean motility score was 2120.

Q: With `CS(=O)(=O)Nc1ccc([N+](=O)[O-])cc1Oc1ccccc1` [nimesulide] as the compound, how does the mean motility score read?
A: Its mean motility score is 1.33.

Q: How did the mean motility score turn out when `O=c1oc2ccccc2c(O)c1Cc1c(O)c2ccccc2oc1=O` [dicumarol] was run?
A: The mean motility score was 0.

Q: How did the mean motility score turn out when `COc1cc2nc(N(C)CCCNC(=O)C3CCCO3)nc(N)c2cc1OC` (stereo not given) [alfuzosin] was run?
A: The mean motility score was 2420.

Q: `C[C@@H]1CN(c2c(F)c(N)c3c(=O)c(C(=O)O)cn(C4CC4)c3c2F)C[C@H](C)N1` [sparfloxacin] was tested. Which mean motility score did it give?
A: The mean motility score was 3980.

Q: For `Cc1nnc(SCC2=C(C(=O)[O-])N3C(=O)[C@@H](NC(=O)Cn4cnnn4)[C@H]3SC2)s1.[Na+]` [cefazolin sodium], which mean motility score is on record?
A: Its mean motility score is 1680.

Q: For `Nc1nc(O)c2ncn(COC(CO)CO)c2n1` [ganciclovir], which mean motility score is on record?
A: Its mean motility score is 2950.

Q: `NS(=O)(=O)Cc1noc2ccccc12` [zonisamide] was tested. Which mean motility score did it give?
A: The mean motility score was 2960.

Q: `CC(=O)O[C@H]1C(=O)[C@@]2(C)[C@H]([C@H](OC(=O)c3ccccc3)[C@]3(O)C[C@H](OC(=O)[C@H](O)[C@@H](NC(=O)c4ccccc4)c4ccccc4)C(C)=C1C3(C)C)[C@]1(OC(C)=O)CO[C@@H]1C[C@@H]2O` [paclitaxel] was tested. Which mean motility score did it give?
A: The mean motility score was 1480.

Q: `OCc1ccccc1` [benzyl alcohol] was tested. Which mean motility score did it give?
A: The mean motility score was 2390.

Q: For `C[C@]12CC[C@@H]3c4ccc(O)cc4CC[C@H]3[C@@H]1CCC2=O` [estrone], which mean motility score is on record?
A: Its mean motility score is 2280.

Q: `CC1CCc2c(N3CCC(O)CC3)c(F)cc3c(=O)c(C(=O)O)cn1c23` (stereo not given) [nadifloxacin] was tested. Which mean motility score did it give?
A: Its mean motility score is 2660.

Q: `Oc1ncnc2[nH]ncc12` [allopurinol] was tested. Which mean motility score did it give?
A: Its mean motility score is 4000.
